Out of some 69,000 compounds screened, about 950 (1.4%) showed an effect of 50% or more. What follows is part of a selection rich in strong results, with near analogues and random picks from the rest.
System: Mycobacterium tuberculosis
Experiment: Cornell M. t heat shock assay; note: in the data most compounds retested in dose-response had high values
Format: functional, organism-based
Set-up: dose or concentration left out as unconfirmed

Row | SMILES | Percent Effect [%]
1 | CNC(=O)[C@H]1CO[C@H]2CCN(Cc3ccc4ccccc4n3)C[C@H]2C1.O=C(O)C(F)(F)F.O=C(O)C(F)(F)F | -6.104
2 | Cn1cnc2c1CCN(Cc1csc(-c3ccsc3)n1)C2 | 121.8
3 | Cl.O=c1c2sccc2nc2n1CCN(Cc1cc(F)ccc1F)CC2 | 0.6259
4 | CC(C)(O)CN1CCC(=O)N(Cc2ccco2)Cc2cc(F)ccc21 | -9.768
5 | O=c1cc(CN2CCCC2)nc2n1CCCN(Cc1ccsc1)C2 | -27.96
6 | Cc1ccc(-c2cn[nH]c2C2CCCN(c3nccc(N)n3)C2)cc1 (centres undefined) | 65.07
7 | CNC(=O)[C@H]1C[C@@H]2CN(Cc3cccc(C)c3)C[C@H]1O2.O=C(O)C(F)(F)F | 19.67
8 | O=C(C1CC1)N1CCN(Cc2ccncc2)c2ncccc2C1.O=C(O)C(F)(F)F.O=C(O)C(F)(F)F | -4.601
9 | CC(=O)N1CCN(c2cncc(C3CCNCC3)n2)CC1.Cl | -8.785
10 | Cc1ccc2nc(CN(C)Cc3[nH]nc4c3CCC4)[nH]c2c1C | 98.38
11 | O=CO.c1nc(CN2CCCC(Cc3ccc(NC4CCCC4)nn3)C2)c[nH]1 (centres undefined) | 20.05
12 | Cn1cc(CN2C[C@H]3CCC[C@@]3(COc3ccccn3)C2)cn1.O=C(O)C(F)(F)F.O=C(O)C(F)(F)F | -2.585
13 | Cc1nc(-c2ccnc(N3CCNCC3)n2)no1.Cl.Cl | 10.1
14 | COc1ccc(Cl)cc1CNCCCn1ccnc1 | 13.48
15 | Cc1n[nH]c(C)c1CCC(=O)N[C@@H]1CCC[C@@H](Oc2ccccc2)[C@@H]1O | -15.12
16 | CCn1ncnc1CN(C/C=C/c1ccccc1)CCOC | -13.31
17 | CC(c1cccc(-c2ncccc2C#N)c1)N(C)C (centres undefined) | 73.93
18 | CC(C)N(C(=O)Cn1c(-c2ccco2)cc2cccnc21)C(C)C.Cl | 22.85
19 | CCn1nc(C)c2nc(C)nc(NCCc3ccc(C)cc3)c21 | 69.41
20 | COCc1ncn2c1CN(C(=O)c1ccc3ccccc3n1)CC2.O=C(O)C(F)(F)F | -56.59

Row | SMILES | Percent Effect [%]
21 | CNC[C@H]1CC[C@H](c2cc(CN(C)S(=O)(=O)N(C)C)n(C)n2)CC1.Cl | -16.56
22 | Cc1noc([C@@H]2CC[C@@H]3[C@@H](CCN3S(=O)(=O)c3ccccc3)O2)n1 | -26.97
23 | CC(C)(O)CCc1cccc(C(=O)NCc2cnn3cccnc23)c1 | -5.166
24 | CN1Cc2cnn(CC3CCCC3)c2C(COCC2CC2)C1.O=C(O)C(F)(F)F.O=C(O)C(F)(F)F (centres undefined) | -36.29
25 | O=C(NCCCN1CCCC1=O)c1ccc(-n2ccc3ccccc32)s1 | 22.37
26 | O=C(O)C(F)(F)F.O=C1C[C@H]2[C@H](CCN2Cc2ccccn2)N1CC1CC1 | -8.238
27 | CSc1ccc(C(=O)N2CC(=O)N(Cc3cccs3)CC(O)C2)cc1 (centres undefined) | 29.81
28 | Cc1[nH]/c(=N\C(=O)c2csc(NCC(C)C)n2)sc1C | 103.2
29 | Cc1c(C2N3C[C@]4(C)CN2C[C@](C)(C3)C4=O)[nH]c(=O)[nH]c1=O (some centres undefined) | 74.22
30 | Cc1ccc(C(C)N(C)CCS(=O)(=O)CCC(N)=O)cc1 (centres undefined) | 68.62
31 | COc1cccc(S(=O)(=O)NC(=O)CCC2CCCO2)c1 (centres undefined) | 15.02
32 | O=C(c1cc(-c2ccn(CC3CC3)n2)n2ccccc12)N1CCOCC1 | 104.4
33 | CC(C)c1cc(NCC(O)c2ccncc2)n2nccc2n1 (centres undefined) | 0.8571
34 | O=C(O)C(F)(F)F.O=C(O)C(F)(F)F.O=C(c1cccnc1)N1Cc2nccn2CC(COc2cccnc2)C1 (centres undefined) | -22.14
35 | O=C(NC1CCC1)[C@@H]1C[C@@H]2CCN(Cc3cccs3)C[C@@H]2O1.O=C(O)C(F)(F)F | 3.012
36 | Cl.O=C(CCC1CCCC1)N1CCCC(c2ncc3c(n2)CCNC3)C1 (centres undefined) | -5.492
37 | Cc1noc(C)c1CN1C[C@@H]2COC[C@@H](CC(=O)N3CCCCO3)[C@@H]2C1.O=C(O)C(F)(F)F | -4.663
38 | O=C(O)C(F)(F)F.O=S1(=O)c2ccccc2C2(CCN(Cc3ccccc3)C2)N1CC1CC1 (centres undefined) | 20.71
39 | CCn1ccc(C(=O)N2CCCC2c2nnc(-c3scnc3C)o2)n1 (centres undefined) | -2.34
40 | CC1=N[C@@]2(CC[C@@H]3CNC[C@@H]32)C(=O)N1CC(C)C.O=C(O)C(F)(F)F | -9.466

Row | SMILES | Percent Effect [%]
41 | CCOc1ccnc(N2CCN(Cc3ncccc3C)CC2)n1 | 17.62
42 | Cc1cccn2cc(CN3CCCC(c4ccn[nH]4)C3)nc12 (centres undefined) | 23.59
43 | Cc1cc(N(C)CCN(C)C)n2nc(C)cc2n1 | -8.3
44 | Cc1cnn(CC2CCCN2Cc2noc(C)n2)c1 (centres undefined) | -1.003
45 | CNC(=O)CCCNc1cc(C)nc2cc(C)nn12 | -5.305
46 | O=C(Nc1cc(Cl)ccn1)c1nc(N2CCCC2)ncc1Cl | 5.327
47 | CCCS(=O)(=O)N1CC(=O)N(Cc2ccccc2OC)CC(O)C1 (centres undefined) | 56.43
48 | Cc1cccc(C(=O)N2CCn3cnc(COCC4CC4)c3C2)c1 | 29.98
49 | CC(C)N(C)Cc1nnn2c1CN(Cc1cccnc1)CCC2.O=C(O)C(F)(F)F.O=C(O)C(F)(F)F.O=C(O)C(F)(F)F | -0.7766
50 | NC(=O)c1ccc(S(=O)(=O)NCCc2ccccn2)cc1 | 2.755
51 | CN(C)C(=O)[C@@H]1CC[C@@H]2[C@@H](CCN2Cc2nccs2)O1.O=C(O)C(F)(F)F | 11.33
52 | COCc1ncn(Cc2nc(-c3ccc(OC)cc3F)oc2C)n1 | -9.071
53 | CCCc1noc(CS(=O)(=O)CC(=O)NC(C)CCC)n1 (centres undefined) | 60.91
54 | Cc1ncc(CNCCO)c2cc(C(=O)c3ccc(Br)cc3)oc12.Cl | 80.79
55 | NC(=O)c1ccc(CNC(=O)Nc2cn[nH]c2)cc1 | -17.84
56 | CCCn1cnnc1CNC(=O)C1COc2cc(OC)ccc2C1 (centres undefined) | -11.02
57 | CC(C)CC(NCc1ccsc1)c1ccccn1 (centres undefined) | 95.2
58 | c1cc(CN(CCCn2ccnc2)Cc2ccoc2)ccn1 | 0.7312
59 | c1cc(-c2cncnc2)cc(-c2ccn(CC3CCNC3)n2)c1 (centres undefined) | 8.343

Source: ChEMBL document CHEMBL3988442, “University of Dundee, Small-Polar-MMV Screening Library” (2021)
